Test results reported in paper PMC5540273 (PLoS ONE, 2017).

Key:
Settings in all cases: concentration: 1 μM, replicates: in singlicate; n = 1
PIP5K1A = tested on: PIP5K1A
PIP5K1C = tested on: PIP5K1C
PIP5K2B = tested on: PIP5K2B
PIP5K2C = tested on: T1, PIP5K2C
T1 construct: gene PIP4K2C

PKAC-alpha = tested on: T2, PKAC-alpha
T2 construct: gene PRKACA

PKAC-beta = tested on: T3, PKAC-beta
T3 construct: gene PRKACB

PKMYT1 = tested on: PKMYT1
PKN1 = tested on: PKN1
PKN2 = tested on: PKN2
PLK1 = tested on: PLK1
PLK2 = tested on: PLK2
PLK3 = tested on: PLK3
PLK4 = tested on: PLK4
PRKCD = tested on: PRKCD
PRKCE = tested on: PRKCE
PRKCH = tested on: PRKCH
PRKCI = tested on: PRKCI
PRKCQ = tested on: PRKCQ
PRKD1 = tested on: PRKD1
PRKD2 = tested on: PRKD2
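Further: KINOMEscan kinase panel screen.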

c1ccc(Oc2ccc(Nc3ccnc4cc(-c5ccc(CN6CCCCC6)o5)ccc34)cc2)nc1 [GW567143]
%Inh (PIP5K1A): 9% | %Inh (PIP5K1C): 47% | %Inh (PIP5K2B): 0% | %Inh (PIP5K2C): 48% | %Inh (PKAC-alpha): 2% | %Inh (PKAC-beta): 0% | %Inh (PKMYT1): 0% | %Inh (PKN1): 0% | %Inh (PKN2): 0% | %Inh (PLK1): 5% | %Inh (PLK2): 0% | %Inh (PLK3): 0% | %Inh (PLK4): 44% | %Inh (PRKCD): 7% | %Inh (PRKCE): 0% | %Inh (PRKCH): 5% | %Inh (PRKCI): 0% | %Inh (PRKCQ): 10% | %Inh (PRKD1): 0% | %Inh (PRKD2): 12%

Nc1cccc(-c2ccc3c(N)n[nH]c3c2)c1 [GSK2193613]
%Inh (PIP5K1A): 0% | %Inh (PIP5K1C): 28% | %Inh (PIP5K2B): 0% | %Inh (PIP5K2C): 16% | %Inh (PKAC-alpha): 0% | %Inh (PKAC-beta): 4% | %Inh (PKMYT1): 8% | %Inh (PKN1): 0% | %Inh (PKN2): 0% | %Inh (PLK1): 0% | %Inh (PLK2): 0% | %Inh (PLK3): 0% | %Inh (PLK4): 4% | %Inh (PRKCD): 68% | %Inh (PRKCE): 11% | %Inh (PRKCH): 61% | %Inh (PRKCI): 0% | %Inh (PRKCQ): 20% | %Inh (PRKD1): 0% | %Inh (PRKD2): 2%

Cc1ccc(NC(=O)c2ccc(Cl)c(Cl)c2)cc1-c1ccc(C(=O)Nc2ccncc2)cc1 [GSK1398460]
%Inh (PIP5K1A): 0% | %Inh (PIP5K1C): 0% | %Inh (PIP5K2B): 0% | %Inh (PIP5K2C): 0% | %Inh (PKAC-alpha): 13% | %Inh (PKAC-beta): 7% | %Inh (PKMYT1): 31% | %Inh (PKN1): 1% | %Inh (PKN2): 15% | %Inh (PLK1): 0% | %Inh (PLK2): 0% | %Inh (PLK3): 0% | %Inh (PLK4): 8% | %Inh (PRKCD): 0% | %Inh (PRKCE): 10% | %Inh (PRKCH): 22% | %Inh (PRKCI): 0% | %Inh (PRKCQ): 15% | %Inh (PRKD1): 15% | %Inh (PRKD2): 0%

CCOc1nccc(-c2c(-c3ccc(F)cc3)ncn2C2CCNCC2)n1 [SB-249175]
%Inh (PIP5K1A): 0% | %Inh (PIP5K1C): 14% | %Inh (PIP5K2B): 0% | %Inh (PIP5K2C): 21% | %Inh (PKAC-alpha): 11% | %Inh (PKAC-beta): 25% | %Inh (PKMYT1): 23% | %Inh (PKN1): 6% | %Inh (PKN2): 18% | %Inh (PLK1): 9% | %Inh (PLK2): 24% | %Inh (PLK3): 23% | %Inh (PLK4): 26% | %Inh (PRKCD): 20% | %Inh (PRKCE): 5% | %Inh (PRKCH): 100% | %Inh (PRKCI): 5% | %Inh (PRKCQ): 10% | %Inh (PRKD1): 38% | %Inh (PRKD2): 35%

CSc1ccc(NC2=C(c3ccc(Cl)cc3)C(=O)NC2=O)cc1 [SB-317658]
%Inh (PIP5K1A): 0% | %Inh (PIP5K1C): 0% | %Inh (PIP5K2B): 43% | %Inh (PIP5K2C): 0% | %Inh (PKAC-alpha): 16% | %Inh (PKAC-beta): 16% | %Inh (PKMYT1): 10% | %Inh (PKN1): 7% | %Inh (PKN2): 9% | %Inh (PLK1): 4% | %Inh (PLK2): 6% | %Inh (PLK3): 0% | %Inh (PLK4): 30% | %Inh (PRKCD): 4% | %Inh (PRKCE): 0% | %Inh (PRKCH): 2% | %Inh (PRKCI): 8% | %Inh (PRKCQ): 0% | %Inh (PRKD1): 17% | %Inh (PRKD2): 0%

N#Cc1cnc2cc(-c3cnc(CNCCN4CCOCC4)s3)ccc2c1Nc1ccc(Oc2ccccc2)cc1 [GW664114]
%Inh (PIP5K1A): 25% | %Inh (PIP5K1C): 34% | %Inh (PIP5K2B): 31% | %Inh (PIP5K2C): 41% | %Inh (PKAC-alpha): 0% | %Inh (PKAC-beta): 0% | %Inh (PKMYT1): 0% | %Inh (PKN1): 13% | %Inh (PKN2): 0% | %Inh (PLK1): 0% | %Inh (PLK2): 0% | %Inh (PLK3): 0% | %Inh (PLK4): 2% | %Inh (PRKCD): 0% | %Inh (PRKCE): 0% | %Inh (PRKCH): 96.3% | %Inh (PRKCI): 5% | %Inh (PRKCQ): 0% | %Inh (PRKD1): 0% | %Inh (PRKD2): 18%

CS(=O)(=O)c1cccc(CNc2nc(Nc3ccc4c(c3)CCC(=O)N4)ncc2C(F)(F)F)c1
%Inh (PIP5K1A): 61% | %Inh (PIP5K1C): 58% | %Inh (PIP5K2B): 59% | %Inh (PIP5K2C): 69% | %Inh (PKAC-alpha): 0% | %Inh (PKAC-beta): 0% | %Inh (PKMYT1): 0% | %Inh (PKN1): 49% | %Inh (PKN2): 2% | %Inh (PLK1): 0% | %Inh (PLK2): 29% | %Inh (PLK3): 31% | %Inh (PLK4): 51% | %Inh (PRKCD): 4% | %Inh (PRKCE): 0% | %Inh (PRKCH): 0% | %Inh (PRKCI): 13% | %Inh (PRKCQ): 0% | %Inh (PRKD1): 0% | %Inh (PRKD2): 0%

COc1cccc2c(-c3ccncc3)c(-c3ccc(F)cc3)nn12 [GW468513]
%Inh (PIP5K1A): 0% | %Inh (PIP5K1C): 64% | %Inh (PIP5K2B): 6% | %Inh (PIP5K2C): 26% | %Inh (PKAC-alpha): 23% | %Inh (PKAC-beta): 31% | %Inh (PKMYT1): 0% | %Inh (PKN1): 6% | %Inh (PKN2): 0% | %Inh (PLK1): 0% | %Inh (PLK2): 0% | %Inh (PLK3): 0% | %Inh (PLK4): 0% | %Inh (PRKCD): 6% | %Inh (PRKCE): 25% | %Inh (PRKCH): 30% | %Inh (PRKCI): 26% | %Inh (PRKCQ): 41% | %Inh (PRKD1): 29% | %Inh (PRKD2): 20%

O=C(O)C(F)(F)F.O=c1[nH]ccc2nc(N[C@@H]3CCNC3)nc(Nc3cc(Cl)cc(Cl)c3)c12 [GSK2188764]
%Inh (PIP5K1A): 75% | %Inh (PIP5K1C): 75% | %Inh (PIP5K2B): 86% | %Inh (PIP5K2C): 85% | %Inh (PKAC-alpha): 20% | %Inh (PKAC-beta): 35% | %Inh (PKMYT1): 8% | %Inh (PKN1): 83% | %Inh (PKN2): 81% | %Inh (PLK1): 81% | %Inh (PLK2): 26% | %Inh (PLK3): 16% | %Inh (PLK4): 81% | %Inh (PRKCD): 99.6% | %Inh (PRKCE): 100% | %Inh (PRKCH): 97.4% | %Inh (PRKCI): 85% | %Inh (PRKCQ): 95.1% | %Inh (PRKD1): 82% | %Inh (PRKD2): 93.4%

O=C(Nc1c(F)cccc1F)c1cc(C(=O)c2ccccc2F)c[nH]1 [GSK1326180]
%Inh (PIP5K1A): 34% | %Inh (PIP5K1C): 49% | %Inh (PIP5K2B): 0% | %Inh (PIP5K2C): 25% | %Inh (PKAC-alpha): 0% | %Inh (PKAC-beta): 5% | %Inh (PKMYT1): 3% | %Inh (PKN1): 8% | %Inh (PKN2): 0% | %Inh (PLK1): 18% | %Inh (PLK2): 0% | %Inh (PLK3): 0% | %Inh (PLK4): 0% | %Inh (PRKCD): 9% | %Inh (PRKCE): 0% | %Inh (PRKCH): 4% | %Inh (PRKCI): 2% | %Inh (PRKCQ): 20% | %Inh (PRKD1): 11% | %Inh (PRKD2): 14%
